Results filed as inconclusive are left out. Active and inactive are the calls of the source. How the source made its calls, unless noted: active means hit-call score of the fitted dose curve at least 0.9, where 1 is the maximum; inactive means score below 0.9.
Columns and labels:
[1] = read-out: Transforming Growth Factor (TGFB1), TGFB1 (gene 7040); test: LTEA_HepaRG_TGFB1: Life Technologies and Expression Analysis (LTEA) Assay for Transforming Growth Factor (TGFB1) Transporter using HepaRG (AID 2283533); details: mRNA level, 48 h; actives raise or lower the signal
In short: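 Expression change of TGFB1 in human HepaRG cells is measured after a 48 h chemical exposure, up to 100 uM in 0.5% DMSO vehicle. Curves are fitted in both directions relative to the DMSO baseline.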

TIMP1, TIMP1 (gene 7076) = test: LTEA_HepaRG_TIMP1: Life Technologies and Expression Analysis (LTEA) Assay for TIMP1 using HepaRG (AID 2283534); details: mRNA level, 48 h; actives raise or lower the signal
In short: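 We dosed human liver HepaRG cultures for 48 hours with up to 100 uM test chemical and measured TIMP1 expression by qRT-PCR. Activity in either direction is fitted relative to the 0.5% DMSO vehicle.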

[2] = read-out: Tumor necrosis factor receptor 1 (TNFRSF1A), TNFRSF1A (gene 7132); test: LTEA_HepaRG_TNFRSF1A: Life Technologies and Expression Analysis (LTEA) Assay for Tumor necrosis factor receptor 1 (TNFRSF1A) using HepaRG (AID 2283535); details: mRNA level, 48 h; actives raise or lower the signal
In short: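 Expression of TNFRSF1A in human HepaRG liver cells was measured by qRT-PCR 48 h after chemical dosing (maximum 100 uM). Bidirectional curve fitting used 0.5% DMSO as baseline.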

[3] = read-out: Thyroid Hormone Responsive (THRSP), THRSP (gene 7069); test: LTEA_HepaRG_THRSP: Life Technologies and Expression Analysis (LTEA) Assay for Thyroid Hormone Responsive (THRSP) using HepaRG (AID 2283536); details: mRNA level, 48 h; actives raise or lower the signal
In short: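 qRT-PCR read-out (Fluidigm TaqMan), housekeeping-normalized (ACTB/GAPDH/POLR2A). HepaRG, 48 h chemical exposure, 8-pt half-log series from 100 uM in 0.5% DMSO, duplicates. Bidirectional curve fit vs 0.5% DMSO baseline.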

[4] = read-out: Cellular tumor antigen p53 (Homo sapiens) (UniProt P04637); test: LTEA_HepaRG_TP53: Life Technologies and Expression Analysis (LTEA) Assay for Tumor Protein P53 (TP53) using HepaRG (AID 2283537); details: mRNA level, 48 h; actives raise or lower the signal
In short: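 HepaRG, 48 h exposure, top 100 uM, half-log 8-point, 0.5% DMSO vehicle, duplicates. Read: TP53 mRNA by TaqMan qRT-PCR, normalised to ACTB/GAPDH/POLR2A; bidirectional fit vs DMSO.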

[5] = read-out: UDP glucuronosyltransferase (UGT1A1), UGT1A1 (gene 54658); test: LTEA_HepaRG_UGT1A1: Life Technologies and Expression Analysis (LTEA) Assay for UDP glucuronosyltransferase (UGT1A1) using HepaRG (AID 2283538); details: mRNA level, 48 h; actives raise or lower the signal
In short: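 HepaRG, 48 h chemical exposure (top 100 uM, half-log 8-pt, 0.5% DMSO vehicle), duplicate wells; qRT-PCR (TaqMan, Fluidigm array) for UGT1A1 mRNA, housekeeping-normalized; bidirectional curve fit vs DMSO baseline.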

[6] = read-out: UDP glucuronosyltransferase (UGT1A6), UGT1A6 (gene 54578); test: LTEA_HepaRG_UGT1A6: Life Technologies and Expression Analysis (LTEA) Assay for UDP glucuronosyltransferase (UGT1A6) using HepaRG (AID 2283539); details: mRNA level, 48 h; actives raise or lower the signal
In short: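 Endpoint is UGT1A6 transcript induction or loss in a human liver cell line, quantified by TaqMan qRT-PCR 48 h after dosing. Concentrations ran from 100 uM downward in half-log steps in 0.5% DMSO; activity was fitted in both directions versus vehicle.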

[7] = read-out: X-box binding protein 1 (XBP1), XBP1 (gene 7494); test: LTEA_HepaRG_XBP1: Life Technologies and Expression Analysis (LTEA) Assay for X-box binding protein 1 (XBP1) using HepaRG (AID 2283540); details: mRNA level, 48 h; actives raise or lower the signal
In short: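 Human HepaRG monolayers receive test chemical for 48 h across an eight-point half-log series starting at 100 uM. XBP1 mRNA gain or loss is scored against DMSO by qRT-PCR.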

[8] = LTEA_HepaRG_LDH_cytotoxicity: Cytotoxicity Assessment in the Life Technologies and Expression Analysis (LTEA) Assay (AID 2283563; active means hit-call score of the fitted dose curve at least 0.9, where 1 is the maximum;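 on AC50: LDH activity released into spent culture medium as a marker of cell death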)
In short: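 Human HepaRG hepatic cells are treated with test chemicals for 48 h at up to 100 uM in 0.5% DMSO. Cytotoxicity is scored from medium LDH against the vehicle control.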

[9] = ATG_XTT_Cytotoxicity: Cytotoxicity Assessment in the Attagene TRANS-FACTORIAL HepG2 Assay (AID 2283584; active means hit-call score of the fitted dose curve at least 0.9, where 1 is the maximum)
In short: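 Transfect HepG2 with GAL4-UAS reporter units, dose compound, incubate 24 h, then measure viable cell number by XTT. Fit concentration response against DMSO baseline.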

Measured: AC50

Sequence of Cellular tumor antigen p53 (Homo sapiens) (P04637 whole entry, looked up): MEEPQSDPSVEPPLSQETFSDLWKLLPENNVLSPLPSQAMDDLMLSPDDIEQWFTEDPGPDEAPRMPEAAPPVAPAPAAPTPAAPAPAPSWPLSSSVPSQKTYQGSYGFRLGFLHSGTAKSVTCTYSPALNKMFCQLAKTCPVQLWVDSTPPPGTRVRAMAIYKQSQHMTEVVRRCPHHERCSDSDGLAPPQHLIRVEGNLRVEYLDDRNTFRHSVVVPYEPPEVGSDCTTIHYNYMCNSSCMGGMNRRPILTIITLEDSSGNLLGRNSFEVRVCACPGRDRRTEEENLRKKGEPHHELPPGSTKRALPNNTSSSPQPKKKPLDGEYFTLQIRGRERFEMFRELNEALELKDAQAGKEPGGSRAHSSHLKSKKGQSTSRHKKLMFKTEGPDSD

O=P(OC(CCl)CCl)(OC(CCl)CCl)OC(CCl)CCl
inactive: TIMP1, TIMP1 (gene 7076) | [7] | [8] | [9]
active: [1] 62.9 µM | [2] 0.231 µM | [3] 94.4 µM | [4] 86.6 µM | [5] 88.6 µM | [6] 10.1 µM

Cc1ccc(O)cc1
not listed: [9]
inactive: all other assays above

O=C1CCCCCN1
inactive: all assays above

CCOC(=O)c1ccc(C2CCC(NC[C@H](O)COc3ccc(O)c(NS(C)(=O)=O)c3)CC2)cc1 (some centres undefined)
not listed: [9]
inactive: all other assays above

CC(C)CCO
not listed: [9]
inactive: all other assays above

Fc1ccccc1[C@@H](F)COC1CCC(Nc2ncnc3[nH]ncc23)CC1 (some centres undefined)
active: [5] 68 µM | [6] 50 µM
not listed: [9]
inactive: all other assays above

O=c1n(CC2CO2)c(=O)n(CC2CO2)c(=O)n1CC1CO1 (centres undefined)
active: [4] 90.1 µM
inactive: all other assays above

O=c1[nH]c2ccc(S(=O)CCN3CCC(Cc4ccc(F)cc4)CC3)cc2o1 (centres undefined)
active: [3] 85.5 µM
not listed: [9]
inactive: all other assays above

CCCCCCCCCCCCc1ccccc1
inactive: all assays above

CN(C)c1ccc(Cc2ccc(N(C)C)cc2)cc1
active: [3] 19.5 µM | [5] 11.5 µM | [6] 85.6 µM
not listed: [9]
inactive: all other assays above

CCOCCO
inactive: all assays above

C=CCCCCCCCCC(=O)O
inactive: all assays above

CCNc1ccccc1
not listed: [7] | [9]
inactive: all other assays above

C1N2CN3CN1CN(C2)C3
inactive: all assays above

On1ccccc1=S
inactive: all assays above

COc1ccc(/C=C/S(=O)(=O)NC(=O)c2ccc(C)cc2Cl)cc1
inactive: all assays above

Cc1c(-c2cccnc2)c2ccccc2n1CCCCC(=O)O
not listed: [9]
inactive: all other assays above

CC1=CC(=O)CC(C)(C)C1
not listed: [9]
inactive: all other assays above

COC(=O)c1ccccc1O
inactive: all assays above

Clc1nc(Cl)c(Cl)c(Cl)c1Cl
inactive: all assays above

Cn1cnc([N+](=O)[O-])c1Sc1ncnc2nc[nH]c12
active: [1] 12.8 µM | [3] 10.7 µM | [5] 0.754 µM | [6] 3.9 µM
inactive: all other assays above

CCOC(=O)COc1ccc2c(c1)CC(NCC(O)c1cccc(Cl)c1)CC2 (centres undefined)
active: [7] 45.8 µM
not listed: [9]
inactive: all other assays above

Cc1ccc(S(=O)(=O)O)cc1C
inactive: all assays above

CCCCC(CC)COC(=O)c1ccc(C(=O)OCC(CC)CCCC)cc1 (centres undefined)
not listed: [9]
inactive: all other assays above

Cn1c(=O)c2c(ncn2C)n(C)c1=O
inactive: all assays above

COc1ccc(-n2nc(C(F)F)cc2-c2ccc(S(C)=O)cc2)cc1 (centres undefined)
active: [5] 39.6 µM
inactive: all other assays above

COc1cccc(-c2ccc(/C=C\CN3CCCCCC3)cc2Cl)c1
active: [1] 87.3 µM | [5] 83.4 µM | [6] 80.4 µM | [8] 68.8 µM
not listed: [9]
inactive: all other assays above

COC(=O)CC(=O)OC
not listed: [9]
inactive: all other assays above

CCCCCCc1ccc(O)cc1O
active: [8] 77.7 µM
inactive: all other assays above

CC[C@H]1CC[C@H](NCc2cc3c(cc2OC)[C@H]2C[C@H]2C(=O)N3C)[C@H](c2ccccc2)N1
active: [3] 29.3 µM | [5] 19 µM
not listed: [2] | [9]
inactive: all other assays above

Nc1ccc(Nc2ccccc2)cc1
active: [5] 50 µM
not listed: [7] | [9]
inactive: all other assays above

CC(C)CC(C)(O)C#CC(C)(O)CC(C)C (centres undefined)
not listed: [7]
inactive: all other assays above

O=C(O)c1cccc(Oc2ccccc2)c1
not listed: [7]
inactive: all other assays above

CC(=O)OCCC(C)C
not listed: [2]
inactive: all other assays above

CCCC(=O)OCC
not listed: [7] | [9]
inactive: all other assays above

CCc1cc(SCc2sc(-c3ccc(C(F)(F)F)cc3)nc2CN2CCN(c3ccc(OC)cc3)CC2)ccc1OCC(=O)O
inactive: [3]
active: [1] 28.9 µM | TIMP1, TIMP1 (gene 7076) 94 µM | [2] 5 µM | [4] 7.74 µM | [5] 7.28 µM | [6] 7.77 µM | [8] 16.2 µM

CC(O)CN(CCN(CC(C)O)CC(C)O)CC(C)O (centres undefined)
not listed: [7]
inactive: all other assays above

CC1(C)C(=O)N(Br)C(=O)N1Br
active: [5] 21.4 µM
not listed: [7]
inactive: all other assays above

O=C(O)CC(O)C(=O)O (centres undefined)
not listed: [7]
inactive: all other assays above

CCOc1cccc(-n2cc(C(=O)N3CCN(c4cc(C(=O)O)c5ccccc5c4)CC3)nc2-c2ccc(C)cc2)c1
active: [1] 83.7 µM | [3] 26.3 µM | [4] 91.5 µM | [5] 75.9 µM | [6] 75.1 µM | [7] 88.1 µM | [8] 36.3 µM
inactive: TIMP1, TIMP1 (gene 7076)

O=C1OC(=O)C2C3C=CC(C3)C12 (centres undefined)
not listed: [7]
inactive: all other assays above

— PubChem BioAssay (EPA / NIEHS)
